In all, about 53,000 compounds went through this assay and about 900 (1.7%) showed an effect of 50% or more. The sample as a whole holds a higher share of strong results than the screen did.

This test concerns Mycobacterium tuberculosis. As to the kind of experiment: Cornell - Phenotypic assay to identify agents that inhibit growth of Mycobacterium tuberculosis. It counts as functional. More on the design: scale not given: direction of the effect not stated beside the values. The following applies: 10 mM as filed; unlikely as a test dose.
For `O=C(CCn1nc(C(F)(F)F)c(Cl)c1C1CC1)NN1CCOCC1`, the “Percent Effect” value is given as 6.641%.
As for `Cc1cc(C(F)(F)F)nn1CCCNC(=O)C1CCCO1` (stereo unspecified), the figure is -51.46%; as for `CCN(Cc1ccc2c(c1)OCCO2)S(=O)(=O)N(C)C(C)C`, 54.92%.
For `Cc1c[nH]nc1C1CCCN1Cc1ccncc1` (stereo unspecified) the value was 14.55%; for `CCOCC1CN(Cc2ccncc2)Cc2nn(C)cc21.O=C(O)C(F)(F)F.O=C(O)C(F)(F)F` (stereo unspecified), 12.3%.
For `N#CCSCCCN1CCN(C(=O)c2cccc(Cl)c2)CC1` the value was 18.37%; for `O=C(Nc1nc2c(s1)CN(S(=O)(=O)C1CC1)CC2)c1ccc(Cl)s1`, 7.24%; for `O=C(NCCc1cccc(Cl)c1)C1CCOCC1`, 10.9%.
As for `CSc1[nH]c(=O)c(C(=O)N2CCCC2C2CCCC2)cc1C#N` (stereo unspecified), the “Percent Effect” value is listed as 65.7%.
As for `Cn1cc(NC(=O)C2CC(=O)N(c3n[nH]c4cccc(F)c34)C2)cn1` (stereo unspecified), the figure is -30.85%; as for `CC(C)(C)C(=O)Nc1ccc(Oc2ccsc2C(=O)O)cc1`, 16.22%.
As for `CS(=O)(=O)CCn1ccc(NC(=O)Cc2c[nH]c3ccccc23)n1`, the figure is 31.98%; as for `Cn1ccnc1CN1CCCN(C(=O)c2ccc3ccccc3c2)CC1`, 4.708%; as for `Cc1[nH]nc2ncc(C(=O)N3CCCC3c3noc(C(C)C)n3)cc12` (stereo unspecified), 24.5%.
As for `COc1ccc(CNC(Cc2ccsc2)c2ccc(C)cn2)c(OC)c1` (stereo unspecified), the figure is 18.63%; as for `COCCC1(CNC(=O)Nc2ccc(-n3ccnn3)cc2)CCC1`, 75.09%.
Turning to `O=C(CCc1nnc(-c2ccsc2)o1)NCC1CCN(C2CC2)C1` (stereo unspecified), the “Percent Effect” value is listed as -9.076%.
In the case of `Cc1noc(C)c1CN1CCC(c2nnc(Cn3cccn3)n2C)CC1`, the “Percent Effect” value was 16.69%.
As for `Cc1cc(C)n(C2CCN(c3ncnc4sc5c(c34)CCNC5)C2)n1` (stereo unspecified), the figure is 11.06%.
`N#Cc1ncn(Cc2c(F)cccc2Cl)n1`: the “Percent Effect” value was 3.788%.
`O=C(CN1CCC(c2ccccc2)CC1)NCc1cc2n(n1)CCNC2`: the “Percent Effect” value is recorded as -6.243%.
As for `Cc1ccc(-n2cnnn2)cc1NCC(=O)Nc1cc(F)ccc1F`, the figure is 11.17%; as for `O=C1C(CS(=O)(=O)Nc2ccc(Br)cc2)=NC(=O)n2cccc21`, 17.38%; as for `Cc1nc(N(C)C)cc(C2(C)CCNCC2)n1`, 3.518%.
For `CCc1c(O)nc(SCC(=O)Nc2ccccc2)n(C(C)CC)c1=O` (stereo unspecified) the value was 65.15%; for `COc1cc(CC2CC(c3ccc4c(c3)OCO4)=NO2)cc2c1OCO2` (stereo unspecified), 30.67%.
As for `Cc1cc(NCCSc2nccn2C)n2nc(C)c(C)c2n1`, the figure is 27.83%.
In the case of `CC(C)c1cc(CN2CCC(N)CC2)no1`, the “Percent Effect” value was -17.69%.
For `O=C(c1ccoc1)N1CCCn2cnc(COCC3CC3)c2C1` the value was 7.498%; for `COc1ccc(CNC(C)c2ccc(Cl)c(Cl)c2)c(OC)c1OC` (stereo unspecified), 81.35%.
For the compound `CS(=O)(=O)N1CCC(OCCCc2ccccc2)C1` (stereo unspecified), the “Percent Effect” value turned out to be 18.05%.
For `CC(C)C(=O)N1CC[C@H]2N(C)CC[C@@]2(C(=O)N2CCOCC2)CC1.O=C(O)C(F)(F)F` the value was -25.99%; for `Cc1ccccc1CC(=O)NCc1cnc(CC2CCN(C)CC2)cn1`, 48.16%; for `O=C(c1cc(COc2ccc3c(c2)OCO3)[nH]n1)N1CCCCO1`, 15.85%.
For `COc1ccc(-c2nc(CNC(C)Cn3cccn3)cs2)cc1` (stereo unspecified) the value was 49.5%; for `N#Cc1ccc(N2CCC3(CCC(=O)N3CCN3CCCC3)CC2)nc1.O=C(O)C(F)(F)F.O=C(O)C(F)(F)F`, 3.156%.
As for `Cc1cc2ccccc2n1CCC(=O)N1CCCCC1CCO` (stereo unspecified), the figure is 105.9%; as for `Cc1nc(C)n(CC2CCCN(c3ncnc4ccsc34)C2)n1` (stereo unspecified), 51.96%.
Regarding `c1ccc(OCc2nc(CNCCn3cccn3)cs2)cc1`, the “Percent Effect” value is -6.946%.
As for `CC(=O)N1CCCC1c1ccc(Br)cn1` (stereo unspecified), the figure is -5.926%; as for `CC(C)c1n[nH]c(C(=O)Nc2ccnn2C(C)C)c1Br`, -19.54%.
As for `Cn1nc(C2CN(S(C)(=O)=O)C2)c2nccnc21`, the figure is -1.799%; as for `NC(=O)C1CCN(C(=O)NCc2ccc(-c3ccn[nH]3)cc2)CC1`, -27.61%.
For the compound `O=S(=O)(c1cccnc1)N1CCC(OCCCc2ccccc2)C1` (stereo unspecified), the “Percent Effect” value came out at 55.63%.
As for `COC(=O)CNC(=O)C1CCN(S(C)(=O)=O)CC1`, the figure is -1.242%.
With `COc1ccc2c(c1)C1(CCN(Cc3nccs3)CC1)N(C)CC2.O=C(O)C(F)(F)F.O=C(O)C(F)(F)F`, the “Percent Effect” value is on record as -9.444%.
As for `Cc1cnn(CC2CCCN2CC(=O)Nc2cc(C(C)(C)C)no2)c1` (stereo unspecified), the figure is 16.98%; as for `COc1ccc(-c2cnc(N)nc2C2CCCNC2)cc1.Cl` (stereo unspecified), 57.74%; as for `O=C1C(Sc2nnnn2C2CC2)CCN1c1ccccc1F` (stereo unspecified), -21.88%.
For `CCOCC(=O)N1C[C@@H]2CC[C@H](Oc3ccccc3)[C@@H]2C1` the value was -14.06%; for `CCOc1c(Cl)cccc1NCc1cc(C)on1`, 15.54%; for `CN(C)CC(=O)N1CCC2(CCc3cc(-c4cccnc4)ccc32)CC1.O=C(O)C(F)(F)F.O=C(O)C(F)(F)F`, 11.92%.
For `O=C1CC(N2CCN(c3ccccc3O)CC2)C(=O)N1Cc1cccs1` (stereo unspecified) the value was 63.35%; for `CCC(CO)NCc1ccc(-c2ccccc2)o1.Cl` (stereo unspecified), 5.639%.
With `NC1(c2nc(-c3cccs3)cc(=O)[nH]2)CCCC1`, the “Percent Effect” value is given as -47.24%.
Turning to `COc1cccc(N2CCN(Cc3cccc(CCN)c3)CC2=O)c1`, the “Percent Effect” value is recorded as 56.89%.
In the case of `COc1cccc(CNCC2CN(C)CCO2)c1` (stereo unspecified), the “Percent Effect” value is 10.27%.
On to `CN(C)C(=O)C1(C)CN(Cc2cn(C)c3ccc(F)cc23)CCO1` (stereo unspecified), for which the “Percent Effect” value was determined as 20.08%.
Consider `CCCNC(=O)c1cc(-c2ccn(C(C)C)n2)n2ccccc12`, for which the “Percent Effect” value came out at 54.8%.
For `O=C(NS(=O)(=O)c1cccnc1)C1CC(c2ccccc2)=NO1` (stereo unspecified) the value was 35.93%.
For `CC(C)CCc1n[nH]c(C(=O)O)c1Cl` the value was -0.9753%; for `CCn1nccc1CN(C)C(=O)Cn1nc(C)c(C)c1C`, 1.975%.
For `COc1ccc(OC)c(C2CCN(CC(C)(C)N3CCOCC3)C2)c1` (stereo unspecified) the value was -53.82%; for `CC(C)c1noc(C[S+]([O-])CC(=O)Nc2cc(F)ccc2F)n1` (stereo unspecified), 57.68%.
In the case of `O=C(NCC1CCOC1)c1cc(-c2ccc(Cl)cc2)n[nH]1` (stereo unspecified), the “Percent Effect” value is -7.527%.
As to `COc1cc(OC)cc(-c2noc(CN)n2)c1`, the “Percent Effect” value amounted to -71.7%.
For `NCc1cnn(-c2ccccc2C(=O)NCc2ccccc2Cl)c1` the value was -1.327%.
Consider `Cl.Cn1ccnc1CNC(=O)c1ccnc(C2CCNCC2)c1`, for which the “Percent Effect” value came out at -5.824%.
For `Cc1cccc(NC(=O)NC2CCC3(C2)OCCO3)c1Cl` (stereo unspecified) the value was 24.64%; for `Cc1oc(C)c(C(=O)NS(=O)(=O)c2ccc3c(c2)OCCO3)c1Br`, 6.395%.
For `COc1ccc(-n2cc(CNC(=O)c3ccc[nH]3)nn2)cc1` the value was 1.2%; for `CCCC(=O)N(CCN1CCOCC1)c1nc2c(OC)ccc(C)c2s1.Cl`, -1.479%.
For `CN(Cc1cccc(F)c1)Cc1nc2c(cnn2C)c(=O)[nH]1`, the “Percent Effect” value is listed as -23.35%.
As for `CN(C)c1nccc(N2CCO[C@H]3CN(Cc4ccsc4)C[C@H]32)n1.O=C(O)C(F)(F)F`, the figure is 57.1%.
For `Cc1noc(CCCC(=O)Nc2ncccc2Br)n1` the value was -30.93%; for `Cc1c(C(=O)N2CCN(c3ccccn3)CC2)n(C)c2ccc(Cl)cc12`, 56.67%; for `CCN(CCCNC(=O)Nc1ccccc1C(C)C)S(C)(=O)=O`, -25.97%.
For `COCCCN(C)c1nc(-c2ccncc2)nc2c1CCN(C(C)=O)C2` the value was -26.88%.
In the case of `CC(C)N1CCCC1c1cc(CCO)[nH]n1` (stereo unspecified), the “Percent Effect” value was 11.54%.
As for `COc1ccc2c(c1)C(=O)N(C)C1(CCN(CC=C(C)C)CC1)N2`, the figure is 0.8841%.
As for `CSCCCNC(=O)C(c1ccccc1C)N(C)C` (stereo unspecified), the figure is 37.97%; as for `CNC(=O)CS(=O)(=O)NC1CCC(C)CC1` (stereo unspecified), -17.27%.
Consider `CN(CC(=O)Nc1cccc(F)c1)Cc1nc(N)nc(N(C)C)n1`, for which the “Percent Effect” value is recorded as 30.17%.
For the compound `Cn1cc(CN2CC[C@H](O)[C@@H](n3ccc(=O)[nH]c3=O)CC2)cn1`, the “Percent Effect” value was -40.44%.
With `Cc1cc(C(=O)N(CC(F)(F)F)C2CCOCC2)c(C)o1`, the “Percent Effect” value came out at 51.1%.
As for `COC(=O)CC(c1ccc(OC)c(OC)c1OC)c1c(O)n[nH]c1C` (stereo unspecified), the figure is 39.76%; as for `O=C1C(n2nnc(-c3cccs3)n2)CCN1CC(F)(F)F` (stereo unspecified), 21.02%; as for `CC(C)c1cc(=O)[nH]c(-n2nc(C3CC3)cc2N)n1`, 108.3%.
For `CC(C)NC(=O)Cn1ccc2c(Cl)cccc21` the value was 18.88%.
As for `Cc1ncc2c(n1)CN(CC(=O)Nc1c(C)nn(C)c1C)CC2`, the figure is -7.381%; as for `COc1cccc(CN(C)C(=O)CN2CC(n3nc(C)cc3C)C2)c1`, 24.75%.
Take `O=C(c1cc(-c2cccs2)on1)N1CCCCC1Cn1cccn1` (stereo unspecified): the “Percent Effect” value is listed as 6.3%.
For `CCOC(=O)[C@]12CCCN(Cc3cccs3)C[C@H]1CN(CCOC)C2.O=C(O)C(F)(F)F.O=C(O)C(F)(F)F` the value was 11.02%; for `O=C(C[C@@H]1COC[C@H]2CN(Cc3ccccn3)C[C@@H]12)N1CCOCC1.O=C(O)C(F)(F)F.O=C(O)C(F)(F)F`, 6.339%; for `CN1C(=O)C2(CCN(CC3CC3)CC2)c2ccccc21.O=C(O)C(F)(F)F`, -19.06%.
For `Cc1ccc(Oc2c(F)cccc2OC[C@@H](N)CC(C)C)cc1`, the “Percent Effect” value came out at 106.4%.
In the case of `CCc1ccc(CN(C(=O)CCn2cc(S(N)(=O)=O)cn2)C2CC2)cc1`, the “Percent Effect” value is recorded as -10.53%.
Consider `Cc1cc(OCC(=O)NS(=O)(=O)c2c(C)noc2C)ccc1Cl`, for which the “Percent Effect” value is on record as 39.96%.
As for `N#Cc1cccnc1OC1CCN(C(=O)c2cc(C3CC3)on2)CC1`, the figure is 39.39%; as for `Cc1c(CN2C[C@@H](O)[C@H](Oc3cccc(F)c3)C2)cnn1C`, -27.75%; as for `CC(Cn1ccnc1)NCc1csc2c1CCCC2` (stereo unspecified), 52.3%.
For `CC(=O)Nc1nc(C(=O)NC(C)c2ccc(C#N)cc2)cs1` (stereo unspecified) the value was 12.08%.
As for `COc1ccc(OCc2cc(C(=O)N3CCOCC3)n[nH]2)c(Cl)c1`, the figure is 19.45%.
Consider `O=C(c1cncs1)N1CCc2[nH]nc(Nc3ccccc3)c2C1`, for which the “Percent Effect” value is recorded as 58.68%.
As for `CC(=O)N1CC(C(=O)NCCc2ncc(C)s2)C1`, the figure is 6.986%; as for `CCCN(CC(=O)NC)C(=O)c1ccc(-c2nc(C)cs2)cc1`, 8.736%.

(Values after ChEMBL document CHEMBL3988442, “University of Dundee, Small-Polar-MMV Screening Library” (2021).)
